# In PubChem BioAssay AID652015 (National Center for Advancing Translational Sciences (NCATS), 2013):
# Records with an inconclusive call do not appear. Values without a mark were called inactive. Activity calls are given as the source filed them. Calls follow the shape of the dose curve; as a rule, active = well fitted inhibition curve with a large enough effect; inconclusive = small, poorly fitted or top-dose-only effect; inactive = no such curve, though single readings can be large or run the other way.
# Molecular target: Coelenterazine h 2-monooxygenase (Renilla reniformis) (UniProt P27652)
# Experiment: qHTS Assay for Inhibitors of Sea Pansy Luciferase from the GSK Published Protein Kinase Inhibitor Set
# Details: purified Renilla luciferase, luminescence; series mostly up to 57.5 µM; activity change, negative = inhibition: at the top concentration
# Summary of the method: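 qHTS (roughly 60 uM down to 300 pM) against 1 nM Renilla luciferase, substrate coelenterazine h 5 uM, Tris acetate pH 7.5 buffer with NaCl, Tween-20 and BSA. Luminescence measured after an average 2 min incubation.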
# Potency is read from the fitted curve at half-maximal effect.
# Coelenterazine h 2-monooxygenase (Renilla reniformis), sequence (P27652 whole entry, looked up): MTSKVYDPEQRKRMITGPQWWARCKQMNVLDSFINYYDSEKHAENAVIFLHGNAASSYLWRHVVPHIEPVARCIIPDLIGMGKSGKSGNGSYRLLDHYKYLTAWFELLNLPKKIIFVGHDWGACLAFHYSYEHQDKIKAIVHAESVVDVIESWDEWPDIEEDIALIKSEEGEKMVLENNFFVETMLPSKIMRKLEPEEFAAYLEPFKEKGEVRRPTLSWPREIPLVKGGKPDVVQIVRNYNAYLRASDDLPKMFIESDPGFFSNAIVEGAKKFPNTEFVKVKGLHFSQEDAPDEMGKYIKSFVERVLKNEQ
Structure (SMILES),"activity change, negative = inhibition",Potency
COc1ccc(-c2nn3ncccc3c2-c2ccnc(Nc3ccc(Cl)c(C(F)(F)F)c3)n2)cc1,59.6%,
Cc1cc(-c2ccco2)cc(C)c1C=Cc1cncc(-c2nn[nH]n2)c1,-3.41%,
Cc1ccc(C(=O)NC2CCC2)cc1-c1ccc(C(=O)NCC2CC2)cc1,-28%,
Fc1cccc(COc2ccc(Nc3ncnc4sc(-c5cccs5)cc34)cc2Cl)c1,15.6%,
CCCNc1cccc(-n2ncc3c(NN=Cc4ccncc4)ncnc32)c1,21.5%,
Cc1ccc(NC(=O)c2ccoc2)cc1-c1ccc(C(=O)NCC2CC2)cc1,44.8%,
Clc1ccc(CNc2nccc(-c3cnn4ncccc34)n2)cc1,37.5%,
COC(=O)Nc1nc2ccc(Sc3ccc(NC(=O)Nc4cc(C(F)(F)F)ccc4F)cc3)cc2[nH]1,74.4%,
Cc1nc(-c2ccccc2)n2nc(NCCCN3CCOCC3)ncc12,7.85%,
CS(=O)(=O)CCNCc1ccoc1-c1ccc2ncnc(Nc3ccc(OCc4ccccc4)cc3)c2c1,39.4%,
CCc1cccc(CC)c1C=Cc1cncc(C(=O)NC)c1,8.32%,
CS(=O)(=O)Nc1ccc(-c2cc(-c3ccccc3)cc(C(N)=O)c2N)cc1,21.1%,
Cc1cc(O)cc(C)c1C=Cc1cncc(C(=O)OC(C)(C)C)c1,37.2%,
COc1cc(Nc2ncc3c(C)nc(-c4cccc(Oc5ccccc5)c4)n3n2)cc(OC)c1OC,13.9%,
CCS(=O)(=O)c1ccc(OC)c(Nc2ncc(-c3cccc(C(C)=O)c3)o2)c1,5.78%,
Fc1ccc(Oc2nccc(-c3c(-c4ccc(F)cc4)ncn3C3CCNCC3)n2)cc1,40.4%,
Nc1nc(-c2cccc(Cl)c2)c(-c2ccc3ncccc3n2)s1,-0.406%,
O=S1CCN(Cc2ccc(-c3ccc4ncnc(Nc5ccc(OCc6ccccc6)c(Cl)c5)c4c3)o2)CC1,48.7%,
Cc1nn(C)c2cc(N(C)c3ccnc(Nc4cccc(S(N)(=O)=O)c4)n3)ccc12,17.1%,
CC1=C(C(=O)Nc2ccc3n[nH]c(C)c3c2)C(c2ccc(C(F)(F)F)cc2)CC(=O)N1 (centres undefined),32.4%,

Structure (SMILES),"activity change, negative = inhibition",Potency
Cc1ccc(Nc2ccnc(Nc3cccc(C(N)=O)c3)n2)cc1O,2.39%,
O=S(=O)(CCNCc1ccc(-c2ccc3ncnc(Nc4ccc(OCc5cccc(F)c5)c(Cl)c4)c3c2)o1)c1ccccc1,16.1%,
CCN1CCC(C(=O)Nc2n[nH]c3nnc(-c4cccc(F)c4F)cc23)CC1,10.2%,
Fc1ccc(-c2nc3n(c2-c2ccncc2)CCS3)cc1,37.9%,
CCC(=O)Nc1ccc(C)c(-c2ccc(C(=O)NCC3CC3)cc2)c1,8.23%,
FC(F)(F)c1cccc(Nc2nccc(-c3cnn4nc(-c5ccccc5)ccc34)n2)c1,21.2%,
COc1cc(Nc2nccc(-c3cnn4ncccc34)n2)cc(OC)c1,3.31%,
NC(=O)c1cccc(Nc2nccc(Nc3cccc(F)c3)n2)c1,21.5%,
Nc1ncnc2occ(-c3ccc(NC(=O)Nc4cccc(C(F)(F)F)c4)cc3)c12,33.6%,
c1cnn2ncc(-c3ccnc(Nc4ccc5c(c4)OCCO5)n3)c2c1,61%,
COc1ccccc1C1=C(Nc2ccccc2)C(=O)NC1=O,38.9%,
CCS(=O)(=O)c1ccc(OC)c(Nc2ncc(-c3cccc(F)c3)o2)c1,39.5%,
CCc1cccc(NC(=O)Nc2ccc(Oc3ccc4nc(NC(=O)OC)[nH]c4c3)cc2)c1,27.3%,
COc1ccc(-c2cc3c(N)ncnc3o2)cc1,37.2%,
CCc1nccc2c1nc(-c1nonc1N)n2CC,19.1%,
O=C1Nc2ccc(C(=O)c3ccco3)cc2/C1=C/c1cc(Cl)c(O)c(Cl)c1,,16.3 µM (active)
COc1c(C(N)=O)cc(-c2ccc(Cl)cc2)cc1-c1ccc(S(N)(=O)=O)cc1,33.2%,
NC(=O)c1sc(-n2cnc3ccc(C(F)(F)F)cc32)cc1OCc1ccccc1Br,20.1%,
COC(=O)c1cncc(C=Cc2c(C)cc(O)cc2C)c1,31.7%,
